Results filed as inconclusive are left out. A call without a number means that no potency is given here. Values without a mark were called inactive. Calls of active or inactive are those of the source. Calls follow the shape of the full dose curve.
assay: Primary qHTS for Huh7 cytotoxicity: counterscreen for inhibitors of MERS-S pseudotyped particle cell entry (AID 1479147); settings: cell viability read-out; series mostly up to 57.1 µM; activity change, negative = cytotoxicity: at the top concentration

Compound | outcome | Potency | activity change, negative = cytotoxicity [%]
CCCN(CCC)S(=O)(=O)c1ccc(C(=O)O)cc1 | inactive |  | 
C[C@@H](O)[C@H]1C(=O)N2C(C(=O)O)=C(S[C@@H]3CN[C@H](C(=O)N(C)C)C3)[C@H](C)[C@H]12 |  | inactive | 
O=P(O)(O)C(O)(Cc1cccnc1)P(=O)(O)O |  |  | 2.44
CC(C)NC[C@@H](O)COc1ccc(CC(N)=O)cc1 |  |  | 2.67
O=C1NC(=O)C(c2ccccc2)(c2ccccc2)N1 | inactive |  | 
c1cnc2cc3c(cc2n1)C1CNCC3C1 | inactive |  | 
CC1(C)S[C@@H]2[C@H](NC(=O)C(C(=O)O)c3ccccc3)C(=O)N2[C@H]1C(=O)O (stereo partly specified) | inactive |  | 
CC(C)(C)NC(=O)[C@@H]1CN(Cc2cccnc2)CCN1C[C@@H](O)C[C@@H](Cc1ccccc1)C(=O)N[C@H]1c2ccccc2C[C@H]1O | inactive |  | 
CCCN[C@H]1CCc2nc(N)sc2C1 |  |  | 3.51
CC(=O)CCCCn1c(=O)c2c(ncn2C)n(C)c1=O | inactive |  | 
CC(C)NCC(O)c1ccc(O)c(O)c1 (stereo unspecified) | inactive |  | 
COC(=O)[C@@H]1CC2=CC(=O)CC[C@]2(C)[C@@]23O[C@@H]2C[C@@]2(C)[C@@H](CC[C@@]24CCC(=O)O4)[C@H]13 | inactive |  | 
CC(S)C(=O)NCC(=O)O (stereo unspecified) | inactive |  | 
CCCCCOC(=O)Nc1nc(=O)n([C@@H]2O[C@H](C)[C@@H](O)[C@H]2O)cc1F | inactive |  | 
CCn1cc(C(=O)O)c(=O)c2cc(F)c(N3CCNCC3)cc21 | inactive |  | 
C=C(c1ccc(C(=O)O)cc1)c1cc2c(cc1C)C(C)(C)CCC2(C)C | inactive |  | 
CCOC(=O)c1ncn2c1CN(C)C(=O)c1cc(F)ccc1-2 | inactive |  | 
CCC1(c2ccccc2)C(=O)NCNC1=O | inactive |  | 
O=C(O)CCNC(=O)c1ccc(N=Nc2ccc(O)c(C(=O)O)c2)cc1 |  |  | 1.34

Compound | outcome | Potency | activity change, negative = cytotoxicity [%]
NC(=O)OCC(COC(N)=O)c1ccccc1 |  |  | 2.48
NS(=O)(=O)c1cc2c(cc1C(F)(F)F)NCNS2(=O)=O | inactive |  | 
Cc1ccccc1N1C(=O)c2cc(S(N)(=O)=O)c(Cl)cc2NC1C (stereo unspecified) | inactive |  | 
O=C(C1CCCCC1)N1CC(=O)N2CCc3ccccc3C2C1 (stereo unspecified) | inactive |  | 
O=C(O)c1cn(C2CC2)c2cc(N3CCNCC3)c(F)cc2c1=O | inactive |  | 
C[C@](N)(Cc1ccc(O)c(O)c1)C(=O)O | inactive |  | 
CC[C@@]1(c2ccccc2)NC(=O)N(C)C1=O | inactive |  | 
CS(=O)(=O)OCCCCOS(C)(=O)=O | inactive |  | 
Cc1ccc(C)c(OCCCC(C)(C)C(=O)O)c1 | inactive |  | 
CCCc1nc2c(C)cc(-c3nc4ccccc4n3C)cc2n1Cc1ccc(-c2ccccc2C(=O)O)cc1 | inactive |  | 
O=C(NCCN1CCOCC1)c1ccc(Cl)cc1 |  |  | 2.65
Cc1cc(C)cc(OCC2CNC(=O)O2)c1 (stereo unspecified) | inactive |  | 
CCCCN1C[C@H](O)[C@@H](O)[C@H](O)[C@H]1CO | inactive |  | 
CC(C(=O)O)c1cccc(C(=O)c2ccccc2)c1 (stereo unspecified) |  |  | 2.2
Oc1ccc(C2CNCCc3c2cc(O)c(O)c3Cl)cc1 (stereo unspecified) |  |  | 2.53
CC(C)(C)NC(=O)[C@H]1CC[C@H]2[C@@H]3CC[C@H]4NC(=O)C=C[C@]4(C)[C@H]3CC[C@]12C |  |  | -7.71
CC1Cc2ccccc2N1NC(=O)c1ccc(Cl)c(S(N)(=O)=O)c1 (stereo unspecified) | inactive |  | 
Cc1cnc(C(=O)NCCc2ccc(S(=O)(=O)NC(=O)NC3CCCCC3)cc2)cn1 | inactive |  | 
NC(=O)NO |  |  | 0.734

assay: Primary qHTS for inhibitors of MERS-S pseudo-typed particle cell entry (AID 1479149); settings: MERS-S pseudotyped particle entry, luciferase; series mostly up to 57.1 µM; activity change, negative = inhibition: at the top concentration; also: nearly all actives have a fitted effect of over 60% in size

Compound | outcome | Potency | activity change, negative = inhibition [%]
CCCN(CCC)S(=O)(=O)c1ccc(C(=O)O)cc1 | inactive |  | 
C[C@@H](O)[C@H]1C(=O)N2C(C(=O)O)=C(S[C@@H]3CN[C@H](C(=O)N(C)C)C3)[C@H](C)[C@H]12 |  | inactive | 
O=P(O)(O)C(O)(Cc1cccnc1)P(=O)(O)O | inactive |  | 
CC(C)NC[C@@H](O)COc1ccc(CC(N)=O)cc1 | inactive |  | 
O=C1NC(=O)C(c2ccccc2)(c2ccccc2)N1 | inactive |  | 
c1cnc2cc3c(cc2n1)C1CNCC3C1 | inactive |  | 
CC1(C)S[C@@H]2[C@H](NC(=O)C(C(=O)O)c3ccccc3)C(=O)N2[C@H]1C(=O)O (stereo partly specified) | inactive |  | 
CC(C)(C)NC(=O)[C@@H]1CN(Cc2cccnc2)CCN1C[C@@H](O)C[C@@H](Cc1ccccc1)C(=O)N[C@H]1c2ccccc2C[C@H]1O | inactive |  | 
CCCN[C@H]1CCc2nc(N)sc2C1 | inactive |  | 
CC(=O)CCCCn1c(=O)c2c(ncn2C)n(C)c1=O | inactive |  | 
CC(C)NCC(O)c1ccc(O)c(O)c1 (stereo unspecified) | inactive |  | 
COC(=O)[C@@H]1CC2=CC(=O)CC[C@]2(C)[C@@]23O[C@@H]2C[C@@]2(C)[C@@H](CC[C@@]24CCC(=O)O4)[C@H]13 |  |  | -8.37
CC(S)C(=O)NCC(=O)O (stereo unspecified) | inactive |  | 
CCCCCOC(=O)Nc1nc(=O)n([C@@H]2O[C@H](C)[C@@H](O)[C@H]2O)cc1F | inactive |  | 
CCn1cc(C(=O)O)c(=O)c2cc(F)c(N3CCNCC3)cc21 | inactive |  | 
C=C(c1ccc(C(=O)O)cc1)c1cc2c(cc1C)C(C)(C)CCC2(C)C |  |  | -25.7
CCOC(=O)c1ncn2c1CN(C)C(=O)c1cc(F)ccc1-2 | inactive |  | 
CCC1(c2ccccc2)C(=O)NCNC1=O | inactive |  | 
O=C(O)CCNC(=O)c1ccc(N=Nc2ccc(O)c(C(=O)O)c2)cc1 | inactive |  | 

Compound | outcome | Potency | activity change, negative = inhibition [%]
NC(=O)OCC(COC(N)=O)c1ccccc1 | inactive |  | 
NS(=O)(=O)c1cc2c(cc1C(F)(F)F)NCNS2(=O)=O | inactive |  | 
Cc1ccccc1N1C(=O)c2cc(S(N)(=O)=O)c(Cl)cc2NC1C (stereo unspecified) |  |  | -1.01
O=C(C1CCCCC1)N1CC(=O)N2CCc3ccccc3C2C1 (stereo unspecified) | inactive |  | 
O=C(O)c1cn(C2CC2)c2cc(N3CCNCC3)c(F)cc2c1=O | inactive |  | 
C[C@](N)(Cc1ccc(O)c(O)c1)C(=O)O |  |  | 3.31
CC[C@@]1(c2ccccc2)NC(=O)N(C)C1=O | inactive |  | 
CS(=O)(=O)OCCCCOS(C)(=O)=O | inactive |  | 
Cc1ccc(C)c(OCCCC(C)(C)C(=O)O)c1 | inactive |  | 
CCCc1nc2c(C)cc(-c3nc4ccccc4n3C)cc2n1Cc1ccc(-c2ccccc2C(=O)O)cc1 | inactive |  | 
O=C(NCCN1CCOCC1)c1ccc(Cl)cc1 | inactive |  | 
Cc1cc(C)cc(OCC2CNC(=O)O2)c1 (stereo unspecified) | inactive |  | 
CCCCN1C[C@H](O)[C@@H](O)[C@H](O)[C@H]1CO |  |  | -0.753
CC(C(=O)O)c1cccc(C(=O)c2ccccc2)c1 (stereo unspecified) | inactive |  | 
Oc1ccc(C2CNCCc3c2cc(O)c(O)c3Cl)cc1 (stereo unspecified) | inactive |  | 
CC(C)(C)NC(=O)[C@H]1CC[C@H]2[C@@H]3CC[C@H]4NC(=O)C=C[C@]4(C)[C@H]3CC[C@]12C |  |  | -81.2
CC1Cc2ccccc2N1NC(=O)c1ccc(Cl)c(S(N)(=O)=O)c1 (stereo unspecified) | inactive |  | 
Cc1cnc(C(=O)NCCc2ccc(S(=O)(=O)NC(=O)NC3CCCCC3)cc2)cn1 | inactive |  | 
NC(=O)NO | inactive |  | 

From PubChem BioAssay (NCATS)
